Results: PubChem BioAssay (NCATS)
Inconclusive results are not listed. The source made the active and inactive calls. Unless noted, calls follow the shape of the dose curve; as a rule, active = well fitted curve in the direction sought with a large enough effect; inconclusive = small, poorly fitted or top-dose-only effect, or another doubt; inactive = no such curve, though single readings can be large; an effect the other way counts as inactive or inconclusive.

Experiments:
[1] = Cytometric Cell-Based qHTS for Inhibitors of the mTORC1 Signaling Pathway in MEF (Tsc2-/-, p53-/-) Cells (AID 2660);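 also: Tsc2 and p53 null MEFs carrying empty vector with compound for 24 h; percent of cells above a phospho-rpS6 to PI ratio cutoff in each well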
Outline: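 Percent of cells positive for normalized phospho-S6 staining is reported, with the cutoff set from rapamycin (7.5 nM) versus DMSO wells. Tsc2-/-, p53-/- MEFs received compound for 24 hrs.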

[2] = High Content Imaging Cell-Based qHTS for Inhibitors of the mTORC1 Signaling Pathway in MEF (Tsc2-/-, p53-/-) Cells (AID 2666); conditions: at 38.3 µM (top of the series);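 also: percent of cells scored positive for phospho-rpS6 Ser235/236 immunostaining by imaging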
Outline: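 Tsc2-/-, p53-/- MEFs (empty-vector stable) grown in DMEM + 10% FBS were exposed to compounds for 24 hrs at 37 degree Celsius, fixed, and stained with Alexa-488 anti-phospho-rpS6 Ser235/236 plus Hoechst. Imaging gave the percentage of positive cells per well.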

[3] = High Content Imaging Cell-Based qHTS for Inhibitors of the mTORC1 Signaling Pathway in MEF Cells (AID 2667);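 also: Tsc2-/- p53-/- MEFs stably re-expressing wild-type Tsc2 exposed 24 h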
Outline: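 Tsc2-/-, p53-/- MEFs stably re-expressing WT Tsc2, grown in DMEM + 10% FBS, were treated with compounds for 24 hrs at 37 degree Celsius, fixed, and stained with Alexa-488 phospho-rpS6 Ser235/236 antibody plus Hoechst; results given as % positive cells.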

[4] = Cytometry Cell-Based qHTS for Inhibitors of the mTORC1 Signaling Pathway in MEF cells (AID 2668);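 also: Tsc2-/- p53-/- mouse embryonic fibroblasts stably re-expressing wild-type Tsc2; percent cells positive for phospho-rpS6 Ser235/236 relative to propidium iodide stain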
Outline: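 Phospho-rpS6 (Ser235/236) immunofluorescence over PI signal, scored as % positive cells using thresholds from 7.5 nM rapamycin and DMSO wells, after 24 h compound exposure of WT-Tsc2-rescued Tsc2-/-, p53-/- MEFs. PI cell count recorded for viability.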

[5] = biological target: Ubiquitin carboxyl-terminal hydrolase 2 (Homo sapiens) (UniProt O75604); experiment: qHTS Validation Assay for Inhibitors of Ubiquitin-specific Protease USP2a Using CHOP2 as the Reporter (AID 463106)
Sequence of Ubiquitin carboxyl-terminal hydrolase 2 (Homo sapiens) (O75604 whole entry, looked up): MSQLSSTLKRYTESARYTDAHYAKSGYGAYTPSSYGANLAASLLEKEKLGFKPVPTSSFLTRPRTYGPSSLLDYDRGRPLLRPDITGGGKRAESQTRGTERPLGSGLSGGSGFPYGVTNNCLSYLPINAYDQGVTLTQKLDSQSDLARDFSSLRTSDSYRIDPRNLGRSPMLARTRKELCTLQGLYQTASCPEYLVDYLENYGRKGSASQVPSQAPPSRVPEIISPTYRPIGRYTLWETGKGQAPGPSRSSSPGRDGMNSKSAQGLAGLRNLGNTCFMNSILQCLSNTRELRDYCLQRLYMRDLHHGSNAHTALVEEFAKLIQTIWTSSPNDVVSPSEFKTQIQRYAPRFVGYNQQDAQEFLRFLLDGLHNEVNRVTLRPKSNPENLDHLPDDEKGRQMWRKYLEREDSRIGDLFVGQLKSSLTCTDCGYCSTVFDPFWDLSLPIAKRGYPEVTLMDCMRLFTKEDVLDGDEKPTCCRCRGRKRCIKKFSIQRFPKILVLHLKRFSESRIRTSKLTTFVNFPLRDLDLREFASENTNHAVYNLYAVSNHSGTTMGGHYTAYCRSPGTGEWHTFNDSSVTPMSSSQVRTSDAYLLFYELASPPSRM
Outline: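 Readout was coupled fluorescence (Ex 485/Em 531 nm), read 60 min after adding 25 nM final Ub-CHOP2 and 25 nM reporter substrate. Beforehand, 10 nM final USP2 core had 30 min at RT with compound in pH 8.0 buffer. Curves were fitted after normalization to NEM and flagged for artifacts using time-zero reads.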

[6] = biological target: DNA polymerase III PolC-type (Bacillus subtilis (strain 168)) (UniProt P13267); experiment: qHTS Validation Assay for the Inhibitors of DNA Replication in Gram-Positive Bacteria (AID 485295);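 also: reconstituted holoenzyme with PolC plus beta clamp SSB and primase; PicoGreen fluorescence of double-stranded DNA made on primed circular M13 template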
Sequence of DNA polymerase III PolC-type (Bacillus subtilis (strain 168)) (P13267 whole entry, looked up): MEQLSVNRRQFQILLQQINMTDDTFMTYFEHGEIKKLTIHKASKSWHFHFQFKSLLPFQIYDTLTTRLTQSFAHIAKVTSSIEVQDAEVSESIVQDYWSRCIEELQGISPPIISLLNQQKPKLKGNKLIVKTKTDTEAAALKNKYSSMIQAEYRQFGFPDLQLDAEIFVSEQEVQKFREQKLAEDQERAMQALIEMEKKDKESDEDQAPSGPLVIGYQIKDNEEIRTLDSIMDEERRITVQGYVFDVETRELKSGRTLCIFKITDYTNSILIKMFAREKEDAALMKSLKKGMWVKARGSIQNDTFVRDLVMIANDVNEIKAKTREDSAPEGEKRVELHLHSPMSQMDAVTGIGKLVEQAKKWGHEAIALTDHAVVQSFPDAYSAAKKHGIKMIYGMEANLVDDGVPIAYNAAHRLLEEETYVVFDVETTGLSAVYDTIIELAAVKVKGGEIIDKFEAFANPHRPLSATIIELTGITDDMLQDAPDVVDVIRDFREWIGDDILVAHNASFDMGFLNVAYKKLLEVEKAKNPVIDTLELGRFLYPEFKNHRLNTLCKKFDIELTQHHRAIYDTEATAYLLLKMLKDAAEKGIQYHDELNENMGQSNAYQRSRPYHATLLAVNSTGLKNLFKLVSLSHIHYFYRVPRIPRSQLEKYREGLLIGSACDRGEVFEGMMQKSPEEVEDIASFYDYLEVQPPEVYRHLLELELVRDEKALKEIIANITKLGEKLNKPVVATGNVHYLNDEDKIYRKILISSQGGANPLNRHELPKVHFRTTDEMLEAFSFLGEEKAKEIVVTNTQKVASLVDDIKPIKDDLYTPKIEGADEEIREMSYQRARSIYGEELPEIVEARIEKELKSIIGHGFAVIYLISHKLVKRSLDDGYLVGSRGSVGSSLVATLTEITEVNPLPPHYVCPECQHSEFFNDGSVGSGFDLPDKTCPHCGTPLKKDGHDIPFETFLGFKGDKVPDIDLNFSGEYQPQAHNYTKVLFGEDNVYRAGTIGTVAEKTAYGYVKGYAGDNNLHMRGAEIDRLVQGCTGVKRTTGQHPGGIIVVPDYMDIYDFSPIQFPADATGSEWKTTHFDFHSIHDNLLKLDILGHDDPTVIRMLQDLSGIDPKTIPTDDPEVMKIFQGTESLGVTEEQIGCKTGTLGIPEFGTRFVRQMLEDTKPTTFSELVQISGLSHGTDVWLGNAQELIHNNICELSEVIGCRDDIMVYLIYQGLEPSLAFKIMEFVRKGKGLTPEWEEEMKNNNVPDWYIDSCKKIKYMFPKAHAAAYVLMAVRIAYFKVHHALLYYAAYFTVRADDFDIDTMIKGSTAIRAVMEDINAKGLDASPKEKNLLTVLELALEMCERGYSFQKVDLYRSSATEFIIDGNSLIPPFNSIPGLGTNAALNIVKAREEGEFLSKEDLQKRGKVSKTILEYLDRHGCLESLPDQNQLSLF
Outline: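 Double-stranded DNA product detected by PicoGreen fluorescence after EDTA quench. Compound incubated with B. subtilis holoenzyme (PolC, beta subunit, SSB, primase) before substrate addition; primed replication of M13Gori with dNTPs and NTPs at room temperature; DMSO defines 0% inhibition.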

[7] = biological target: Tumor susceptibility gene 101 protein (Homo sapiens) (UniProt Q99816); experiment: qHTS Validation Assay for Iinhibitors of HIV-1 Budding by Blocking the Interaction of PTAP/TSG101 (AID 485342; calls by dose curve)
Sequence of Tumor susceptibility gene 101 protein (Homo sapiens) (Q99816 whole entry, looked up, the tested form may be a part): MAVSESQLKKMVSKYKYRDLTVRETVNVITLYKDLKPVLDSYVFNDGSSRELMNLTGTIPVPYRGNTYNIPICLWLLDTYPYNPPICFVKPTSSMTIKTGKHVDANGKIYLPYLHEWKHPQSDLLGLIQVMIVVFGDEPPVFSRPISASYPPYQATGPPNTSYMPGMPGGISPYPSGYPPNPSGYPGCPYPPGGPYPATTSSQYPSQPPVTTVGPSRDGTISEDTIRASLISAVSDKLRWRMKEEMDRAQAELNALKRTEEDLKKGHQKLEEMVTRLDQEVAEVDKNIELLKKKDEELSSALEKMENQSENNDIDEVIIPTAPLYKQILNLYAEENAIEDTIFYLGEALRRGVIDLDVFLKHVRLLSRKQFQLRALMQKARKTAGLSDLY
Outline: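 Fluorescence polarization of 50 nM FITC-PTAP peptide bound to 10 uM Tsg101 binding domain was read after 20 min room-temperature incubation with compounds, in 10 mM HEPES pH 7.5, 0.15 M NaCl, 0.01% Tween 20.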

[8] = qHTS Validation Assay to Find Inhibitors of Chronic Active B-Cell Receptor Signaling (AID 485345; active = well fitted curve in the direction sought with a large enough effect in the main read-out, with a control signal flat, not every such curve was filed as active)
Outline: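 Read-out: ratio of filter-corrected green (IkappaBalpha fusion) to red (native) luciferase signal in doxycycline-induced TMD8 cells after 4 h at 37C. Titration spanned 46 uM–3 nM; Data were normalised to basal cells and 10 uM MG-132 wells.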

[9] = biological target: Beta-2 adrenergic receptor (Homo sapiens) (UniProt P07550); experiment: qHTS validation assay of beta-arrestin-biased ligands of beta2-adrenergic receptor (AID 485366)
Sequence of Beta-2 adrenergic receptor (Homo sapiens) (P07550 whole entry, looked up): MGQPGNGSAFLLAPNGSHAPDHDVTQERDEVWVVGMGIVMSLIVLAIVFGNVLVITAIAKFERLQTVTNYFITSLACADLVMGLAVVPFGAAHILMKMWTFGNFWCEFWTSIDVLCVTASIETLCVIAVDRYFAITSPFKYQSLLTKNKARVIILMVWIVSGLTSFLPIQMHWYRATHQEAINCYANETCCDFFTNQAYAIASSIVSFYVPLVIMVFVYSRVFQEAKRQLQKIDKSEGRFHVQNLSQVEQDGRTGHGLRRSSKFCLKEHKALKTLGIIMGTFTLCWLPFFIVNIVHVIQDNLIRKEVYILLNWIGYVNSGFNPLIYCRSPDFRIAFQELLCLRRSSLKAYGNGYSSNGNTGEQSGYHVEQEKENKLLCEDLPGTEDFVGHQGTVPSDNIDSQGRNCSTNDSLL
Source text: NIH Molecular Libraries Probe Production Network [MLPCN]
NIH Chemical Genomics Center [NCGC]
PI: Bryan Roth and Bob Lefkowitz
The concept of biased agonism is an emerging concept of molecular pharmacology which proposes that seven transmembrane receptors (7TMRs) or G protein-coupled receptors (GPCRs), exist in multiple signaling conformations and complexes and that ligands (either agonists or antagonists) can induce signaling biased responses for distinct signal transduction cascades.
Furthermore, accumulating evidence over the last decade has drawn attention to a novel function of beta-arrestins as signal transducers that scaffold various signaling molecules upon activation of 7TMRs. […] This beta-arrestin-biased signaling presumably leads to distinct physiological outcomes from those by G protein activation.
Additionally, the active receptor conformations which […] on this beta-arrestin signaling are likely different from those activating G protein signaling
The goal of this screening project will be to discover and optimize novel beta-arrestin-biased ligands for beta2-AR signaling. […]
Tango cells were dispensed into white, solid, tissue-culture-treated 1536-well plates at 1500 cells/well in DMEM, containing 1% fetal bovine serum (FBS). […] Plates were then incubated for 15 minutes at room temperature, and subsequently measured on a ViewLux plate reader for luminescent signal using a clear filter with a 10 second exposure and 2x binning. The %Activity was determined from the corrected luminescence values.
Concentration-response curves were fitted to the signals arising from the resulting luminescence. The concentration-effect curves were then classified based on curve quality (r2), response magnitude and degree of measured activity, and compounds were subsequently categorized based on their curve class.
Keywords: biased agonism, beta2-AR, beta-arrestin, GPCR, 7TMR, Tango, luminescence, MLSMR, MLPCN, NIH Roadmap, qHTS, NCGC

[10] = Validation screen for small molecules that induce DNA re-replication in MCF 10A normal breast cells (AID 463097); also: nearly all actives have a fitted effect of over 60% in size
Outline: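 Read-out is Hoechst total nuclear intensity by fluorescence scanning imager, flagging increased high-DNA-content nuclei. Compounds were incubated with MCF 10A cells for 48 hr (37 C, 5% CO2) before 40 min staining.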

Measured: outcome

CN[C@H](CC(C)C)C(=O)N[C@H]1C(=O)N[C@@H](CC(N)=O)C(=O)N[C@@H]2C(=O)N[C@H]3C(=O)N[C@H](C(=O)N[C@H](C(=O)O)c4cc(O)cc(O)c4-c4cc3ccc4O)[C@H](O)c3ccc(c(Cl)c3)Oc3cc2cc(c3O[C@@H]2O[C@H](CO)[C@@H](O)[C@H](O)[C@@H]2O[C@H]2C[C@](C)(N)[C@H](O)[C@H](C)O2)Oc2ccc(cc2Cl)[C@H]1O
inactive: [1] | [2] | [3] | [4] | [5] | [6] | [7] | [8] | [9]

N=c1ccn2c(n1)O[C@H]1[C@@H](O)[C@@H](CO)O[C@H]12
inactive: [10]

O=c1[nH]c(=O)n([C@H]2C[C@@H](O)[C@@H](CO)O2)cc1C=CBr
inactive: [1] | [2] | [3] | [4] | [5] | [6] | [7] | [8] | [9]

COc1ccc2cc([S+]([O-])Cc3ncc(C)c(OC)c3C)nc2c1
inactive: [1] | [2] | [3] | [4] | [5] | [6] | [7] | [9]
